# In PubChem BioAssay (Tox21):
# Unmarked numbers belong to inactive results. Results filed as inconclusive are left out. Activity calls are given as the source filed them. Calls follow the shape of the full dose curve.
# Biological target: Acetylcholinesterase (Homo sapiens) (UniProt P22303)
# Experiment: Acetylcholinesterase (AChE) small molecule antagonists: colormetric cell-based qHTS assay (AID 1347395); also: nearly all actives have a fitted effect of over 30% in size
# Details: SH-SY5Y cells AChE activity, colorimetric (Ellman); series mostly up to 115 µM; activity, negative = inhibition: at the top concentration
# Outline: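 Quantitative HTS in attached SH-SY5Y cells: 30 min compound exposure, then 90 min with acetylthiocholine and DTNB at 37 C; colour from thiocholine reports AChE activity.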
# % is scaled to controls: 0 for no effect and ±100 for the full control effect.
# Sequence of Acetylcholinesterase (Homo sapiens) (P22303 whole entry, looked up): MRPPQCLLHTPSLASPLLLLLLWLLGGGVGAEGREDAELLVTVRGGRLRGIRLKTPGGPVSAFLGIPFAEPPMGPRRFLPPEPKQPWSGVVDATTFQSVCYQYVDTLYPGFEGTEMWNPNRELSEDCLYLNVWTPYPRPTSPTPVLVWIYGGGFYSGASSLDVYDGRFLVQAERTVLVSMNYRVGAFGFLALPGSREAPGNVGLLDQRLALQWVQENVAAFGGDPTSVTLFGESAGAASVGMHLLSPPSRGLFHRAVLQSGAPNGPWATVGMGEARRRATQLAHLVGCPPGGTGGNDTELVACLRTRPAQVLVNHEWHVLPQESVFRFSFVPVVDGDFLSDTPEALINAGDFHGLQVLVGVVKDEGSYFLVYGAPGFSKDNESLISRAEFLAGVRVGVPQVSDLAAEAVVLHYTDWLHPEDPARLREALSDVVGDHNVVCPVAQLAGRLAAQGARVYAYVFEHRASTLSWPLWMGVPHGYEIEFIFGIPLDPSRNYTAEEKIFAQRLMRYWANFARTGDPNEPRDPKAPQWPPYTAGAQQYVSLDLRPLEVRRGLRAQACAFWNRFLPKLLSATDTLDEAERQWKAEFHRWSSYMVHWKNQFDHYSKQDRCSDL
Compound,Potency,"activity, negative = inhibition"
C=C(C)C1CC=C(C)CC1 (stereo not given),inactive,
Cc1oc(-c2ccccc2)nc1CCOc1cccc2c1ccn2CCC(=O)O,,2.52%
CCCCCCCCCCCCI,,-1.31%
O=C(CC(=O)c1ccccc1)c1ccccc1,,0.838%
NCCNCCO,,-1.67%
Cc1cc(F)ccc1-c1cc(N2CC[C@@H](O)[C@H]2CO)ncc1N(C)C(=O)C(C)(C)c1cc(C(F)(F)F)cc(C(F)(F)F)c1,,0.762%
Cc1cc(C)c(N=Nc2c(O)c(S(=O)(=O)O)cc3cc(S(=O)(=O)O)ccc23)cc1C,,0.116% [at 10.5 µM]
CCCC1C(CC)=CC(CC)=CN1c1ccccc1 (stereo not given),,-7.41%
Cc1cc(=O)n(-c2ccccc2)n1C,inactive,
O=C(O)CCc1nc2ccccc2[nH]1,,1.26% [at 52.9 µM]
O=Cc1ccccc1C=O,inactive,
CN(C)CCN(C)CCN(C)C,,2.75%
FC(F)(F)c1ccc(Cl)c(Cl)c1,inactive,
COCc1c(C(C)C)nc(C(C)C)c(/C=C/[C@@H](O)C[C@@H](O)CC(=O)O)c1-c1ccc(F)cc1,,1.59% [at 52.9 µM]
CC(C)c1ccc(S(=O)(=O)O)cc1,inactive,
C=CCCC,,2.26%
CC(O)CO (stereo not given),inactive,
CCCCCCCCCCCCCC,,-0.303%
CC(C)c1ccc2ncccc2c1,,0.203%
O=C(c1ccc(O)cc1)c1ccc(O)cc1,,-1.88%

Compound,Potency,"activity, negative = inhibition"
O=[N+]([O-])c1ccccc1C(F)(F)F,inactive,
CC(C)(O)C#CC(C)(C)O,,-0.374%
N#CCC(=O)NN,,-1.06% [at 52.9 µM]
Cc1c(C2(c3cc(Br)c(O)c(Br)c3C)OS(=O)(=O)c3ccccc32)cc(Br)c(O)c1Br,,20.4%
CCCCCCCCOc1ccc(C(=O)c2ccccc2)c(O)c1,inactive,
CCCCCCCC/C=C\CCCCCCCC(=O)O,inactive,
COCCOCC(OC)OC,,2.73% [at 52.9 µM]
CC(C)=CCO,inactive,
O=[N+]([O-])c1ccc(/C=C/c2ccc([N+](=O)[O-])cc2S(=O)(=O)O)c(S(=O)(=O)O)c1,inactive,
O=C(O)Cc1ccccc1Nc1c(Cl)cccc1Cl,inactive,
C[C@@H](N)C(=O)O,,0% [at 52.9 µM]
CC(=O)c1ccc(Cl)c(Cl)c1Cl,,4.26%
CC(C)(C)C(=O)c1ccccc1,,2.47%
c1ccc2cc3c(ccc4ccccc43)cc2c1,inactive,
COc1cccc(N(C)C(=S)Oc2ccc3c(c2)CCCC3)n1,,0.589% [at 52.9 µM]
CCCCC(CC)COC(=O)c1ccc(O)cc1 (stereo not given),inactive,
O=C1CCc2ccccc2O1,inactive,
CN(C)CCCN(C)C,,3.16% [at 10.5 µM]
CCc1cccc(O)c1,inactive,
COC(=O)CCCCCCCC(=O)OC,,2.92%

# Biological target: Acetylcholinesterase (Homo sapiens) (UniProt P22303)
# Experiment: Acetylcholinesterase (AChE) small molecule antagonists: enzyme-based qHTS assay (AID 1347397); also: nearly all actives have a fitted effect of over 55% in size
# Details: Potency: AChE enzyme activity inhibition; outcome: AChE enzyme activity inhibition; series mostly up to 115 µM; activity change, negative = inhibition: at the top concentration
# Outline: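 Colorimetric DTNB read-out of thiocholine released from acetylthiocholine by recombinant human AChE (50 mU/mL as dispensed). Compounds were preincubated 30 min at RT before substrate/DTNB addition, with a 10 min RT reaction.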
Compound,Potency,"activity change, negative = inhibition"
C=C(C)C1CC=C(C)CC1 (stereo not given),inactive,
Cc1oc(-c2ccccc2)nc1CCOc1cccc2c1ccn2CCC(=O)O,,-0.578%
CCCCCCCCCCCCI,,-0.817%
O=C(CC(=O)c1ccccc1)c1ccccc1,,1.25%
NCCNCCO,,0%
Cc1cc(F)ccc1-c1cc(N2CC[C@@H](O)[C@H]2CO)ncc1N(C)C(=O)C(C)(C)c1cc(C(F)(F)F)cc(C(F)(F)F)c1,,-0.0038%
Cc1cc(C)c(N=Nc2c(O)c(S(=O)(=O)O)cc3cc(S(=O)(=O)O)ccc23)cc1C,,0.136% [at 10.5 µM]
CCCC1C(CC)=CC(CC)=CN1c1ccccc1 (stereo not given),,-2.1%
Cc1cc(=O)n(-c2ccccc2)n1C,inactive,
O=C(O)CCc1nc2ccccc2[nH]1,,3.16% [at 53 µM]
O=Cc1ccccc1C=O,inactive,
CN(C)CCN(C)CCN(C)C,,-6.14%
FC(F)(F)c1ccc(Cl)c(Cl)c1,inactive,
COCc1c(C(C)C)nc(C(C)C)c(/C=C/[C@@H](O)C[C@@H](O)CC(=O)O)c1-c1ccc(F)cc1,inactive,
CC(C)c1ccc(S(=O)(=O)O)cc1,inactive,
C=CCCC,,4.34%
CC(O)CO (stereo not given),inactive,
CCCCCCCCCCCCCC,,1.24%
CC(C)c1ccc2ncccc2c1,,0.756%
O=C(c1ccc(O)cc1)c1ccc(O)cc1,,-11.6%

Compound,Potency,"activity change, negative = inhibition"
O=[N+]([O-])c1ccccc1C(F)(F)F,inactive,
CC(C)(O)C#CC(C)(C)O,,-1.91%
N#CCC(=O)NN,,1.79% [at 53 µM]
Cc1c(C2(c3cc(Br)c(O)c(Br)c3C)OS(=O)(=O)c3ccccc32)cc(Br)c(O)c1Br,,12%
CCCCCCCCOc1ccc(C(=O)c2ccccc2)c(O)c1,inactive,
CCCCCCCC/C=C\CCCCCCCC(=O)O,inactive,
COCCOCC(OC)OC,,-0.132% [at 53 µM]
CC(C)=CCO,inactive,
O=[N+]([O-])c1ccc(/C=C/c2ccc([N+](=O)[O-])cc2S(=O)(=O)O)c(S(=O)(=O)O)c1,inactive,
O=C(O)Cc1ccccc1Nc1c(Cl)cccc1Cl,inactive,
C[C@@H](N)C(=O)O,,0.693% [at 53 µM]
CC(=O)c1ccc(Cl)c(Cl)c1Cl,,0.136%
CC(C)(C)C(=O)c1ccccc1,,0.006%
c1ccc2cc3c(ccc4ccccc43)cc2c1,inactive,
COc1cccc(N(C)C(=S)Oc2ccc3c(c2)CCCC3)n1,,-0.405% [at 53 µM]
CCCCC(CC)COC(=O)c1ccc(O)cc1 (stereo not given),inactive,
O=C1CCc2ccccc2O1,inactive,
CN(C)CCCN(C)C,,0.096% [at 10.5 µM]
CCc1cccc(O)c1,inactive,
COC(=O)CCCCCCCC(=O)OC,,0.839%
